Results as given in PubChem BioAssay.
The source made the active and inactive calls.

Key:
[1] = biological target: Albumin (Bos taurus) (UniProt P02769); experiment: bovine serum albumin binders on microarray, profiling panel, artefact control for SMM control protein annotation, biochemical, small-molecule microarray, Alexa647 label, 635/667 nm fluorescence (AID 1118); details: BSA-A647 binding, fluorescence 635 nm, higher = more signal;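 note: score merges 667 nm emission intensity and signal-to-noise per printed compound spot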
[2] = small-molecule microarray binders of probe aXIP, primary screen, biochemical, NeuroSMM set, 635/667 nm fluorescence (AID 1119); details: higher = more signal, called active from +8 up or from −8 down;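 note: probe is the protein aXip251-270 applied at 1 µg/mL to compound-printed slides; binding of probe to printed compounds measured as 667 nm fluorescence plus signal to noise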
[3] = small-molecule binders of probe aNOTCH3, primary screen, biochemical, small-molecule microarray, 635/667 nm fluorescence (AID 1120); details: higher = more signal;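 note: probe is a biotin-tagged antibody raised against NOTCH3 rather than NOTCH3 protein; score merges spot fluorescence near 667 nm with spot signal to noise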
[4] = small-molecule binders of probe aNOTCH2, primary screen, biochemical, small-molecule microarray, 635/667 nm fluorescence (AID 1121); details: higher = more signal;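 note: score merges feature fluorescence read at 667 nm with its signal to noise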
[5] = biological target: Carbonic anhydrase 2 (Homo sapiens) (UniProt P00918); experiment: CAII small-molecule binders, profiling panel, biochemical, small-molecule microarray, Alexa647-labelled CAII (AID 1122); details: CAII-A647 binding fluorescence, higher = more signal
[6] = COS7 lysate on small-molecule microarray, probe aHis, 635 nm (AID 1123); details: COS7 cell lysate, fluorescence, higher = more signal;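 note: z-score combines 667nm fluorescence intensity with signal-to-noise per printed compound spot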
[7] = compound binding in COS7 lysate, probe aLAP1, primary screen, cell lysate, small-molecule microarray (AID 1124); details: probe aLAP1, fluorescence, higher = more signal;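 note: lysate comes from COS7 cells expressing LAP1 and is applied at 0.3 µg/mL; score merges spot fluorescence near 667 nm with signal-to-noise over triplicate slides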
[8] = system: Sam68 (KHDRBS1); experiment: Sam68 small-molecule binders, primary screen, biochemical, small-molecule microarray, 635 nm fluorescence (AID 1125); details: small-molecule microarray binding, higher = more signal;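 note: score merges 667 nm channel intensity with signal to noise over triplicate slides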
[9] = system: Chordin-like protein 2 (CHRDL2); experiment: CHRDL2 small-molecule binders, primary screen, biochemical, small-molecule microarray, 635 nm fluorescence (AID 1126); details: small-molecule microarray binding, fluorescence 635 nm; higher = more signal;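 note: printed compound slides probed with Chrdl2 protein at 4 µg/mL for 1 h at 4 C; score merges 667 nm emission intensity with signal to noise over three replicate slides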
[10] = biological target: Concanavalin-A (Canavalia ensiformis) (UniProt P02866); experiment: ConA small-molecule binders, primary screen, artefact control for SMM control protein annotation, biochemical, small-molecule microarray, Alexa647 label, 635 nm (AID 1127); details: ConA-A647 binding fluorescence, higher = more signal;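 note: z combines 667 nm emission intensity with signal-to-noise across three replicate slides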
[11] = anti-His antibody binders, primary screen, artefact control for SMM control protein annotation, biochemical, small-molecule microarray, 635 nm fluorescence (AID 1128); details: anti-His Alexa647 antibody binding, higher = more signal;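 note: score merges feature fluorescence with signal-to-noise for each printed compound spot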
[12] = system: Human papillomavirus type 1a E7 protein (residues 1-88); experiment: HPV1a E7 small-molecule binders, primary screen, biochemical, small-molecule microarray, residues 1-88, 635 nm (AID 1129); details: small-molecule microarray binding, fluorescence 635 nm; higher = more signal
[13] = biological target: Focal adhesion kinase 1 (Homo sapiens) (UniProt Q05397); experiment: small-molecule microarray binders of FAK, primary screen, biochemical, 635/667 nm fluorescence, BSA, DTT (AID 1130); details: PTK2 binding, 635 nm fluorescence, higher = more signal;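 note: composite of spot emission at 667 nm and signal to noise over triplicate slides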
[14] = system: Fibrinogen (Alexa647-labelled); experiment: fibrinogen binders on compound microarrays, profiling panel, artefact control for SMM control-protein annotation, biochemical, small-molecule microarray, 635/667 nm fluorescence (AID 1131); details: fibrinogen-A647 binding fluorescence, higher = more signal;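 note: z-score merges 667 nm fluorescence with per-spot signal-to-noise over triplicate slides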
[15] = biological target: Follistatin (Homo sapiens) (UniProt P19883); experiment: follistatin binders on small-molecule microarrays, primary screen, biochemical, small-molecule microarray, 635/667 nm fluorescence (AID 1132); details: FST binding, 635 nm fluorescence, higher = more signal
[16] = biological target: Fibroblast growth factor 2 (Homo sapiens) (UniProt P09038); experiment: FGF2 binders on small-molecule microarrays, primary screen, biochemical, small-molecule microarray, 635/667 nm fluorescence (AID 1133); details: small-molecule microarray binding, FGF2, fluorescence 635/667; higher = more signal
[17] = mitochondrial membrane potential change in A549 cells, profiling panel, cell-based, JC-1 fluorescence, basal, 24 h, 100 nL (AID 1138); details: higher = more signal;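 note: A549 lung adenocarcinoma cells under basal conditions with no added stimulus; test concentration not given here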
[18] = system: Lefty1; experiment: Lefty1 binders on small-molecule microarrays, primary screen, biochemical, small-molecule microarray, 635/667 nm fluorescence (AID 1139); details: small-molecule microarray binding, fluorescence 635/667; higher = more signal
[19] = system: wheat germ agglutinin (Triticum aestivum), Alexa647-labelled; experiment: wheat germ agglutinin binders on compound microarrays, profiling panel, artefact control for SMM control-protein annotation, biochemical, small-molecule microarray, 635/667 nm fluorescence (AID 1140); details: WGA-A647 binding, 635 nm fluorescence, higher = more signal;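 note: score merges 667 nm feature emission with signal to noise over triplicate slides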
[20] = biological target: Luciferin 4-monooxygenase (Photinus pyralis) (UniProt P08659); experiment: firefly luciferase enzyme inhibitors, primary screen, biochemical, luminescence, purified enzyme, 2006 set (AID 1141); details: SteadyGlo luminescence, 30 min, higher = more signal, called active from +8 up or from −8 down;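 note: cell-free assay with purified firefly luciferase at 100 ng per well in PBS; test concentration not given here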
Sequence of Luciferin 4-monooxygenase (Photinus pyralis) (P08659 whole entry, looked up): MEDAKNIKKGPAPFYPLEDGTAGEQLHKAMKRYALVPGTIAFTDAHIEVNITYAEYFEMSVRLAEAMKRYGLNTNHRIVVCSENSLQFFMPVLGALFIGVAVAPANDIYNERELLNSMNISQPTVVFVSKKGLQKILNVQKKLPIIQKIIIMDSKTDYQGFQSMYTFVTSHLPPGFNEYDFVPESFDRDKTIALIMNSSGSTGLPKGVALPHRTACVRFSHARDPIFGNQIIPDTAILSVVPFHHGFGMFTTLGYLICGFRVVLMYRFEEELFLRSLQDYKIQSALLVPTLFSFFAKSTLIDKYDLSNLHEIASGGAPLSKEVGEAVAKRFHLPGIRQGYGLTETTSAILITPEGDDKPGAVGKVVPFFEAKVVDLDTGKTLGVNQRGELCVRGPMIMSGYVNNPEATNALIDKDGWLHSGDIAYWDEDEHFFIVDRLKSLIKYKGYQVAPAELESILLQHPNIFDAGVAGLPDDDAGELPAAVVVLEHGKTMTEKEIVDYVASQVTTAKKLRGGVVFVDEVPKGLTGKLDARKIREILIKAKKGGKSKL

Sequence of Follistatin (Homo sapiens) (P19883 whole entry, looked up): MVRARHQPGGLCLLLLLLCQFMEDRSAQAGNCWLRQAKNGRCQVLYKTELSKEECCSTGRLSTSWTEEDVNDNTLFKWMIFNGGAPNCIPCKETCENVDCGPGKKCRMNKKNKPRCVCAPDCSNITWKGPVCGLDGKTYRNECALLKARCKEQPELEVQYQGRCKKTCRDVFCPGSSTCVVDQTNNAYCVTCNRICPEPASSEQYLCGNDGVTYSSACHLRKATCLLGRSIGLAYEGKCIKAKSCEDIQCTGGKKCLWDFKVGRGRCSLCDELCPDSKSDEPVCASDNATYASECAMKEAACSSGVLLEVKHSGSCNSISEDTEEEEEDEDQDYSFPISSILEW
Sequence of Concanavalin-A (Canavalia ensiformis) (P02866 whole entry, looked up): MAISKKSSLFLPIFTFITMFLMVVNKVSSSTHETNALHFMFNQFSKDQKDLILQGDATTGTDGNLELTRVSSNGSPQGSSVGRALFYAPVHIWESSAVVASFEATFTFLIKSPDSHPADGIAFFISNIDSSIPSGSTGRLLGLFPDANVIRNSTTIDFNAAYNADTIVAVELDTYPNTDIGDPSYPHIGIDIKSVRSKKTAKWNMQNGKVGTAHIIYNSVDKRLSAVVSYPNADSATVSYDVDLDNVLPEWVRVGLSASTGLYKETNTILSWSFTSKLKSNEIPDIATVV
Sequence of Fibroblast growth factor 2 (Homo sapiens) (P09038 whole entry, looked up): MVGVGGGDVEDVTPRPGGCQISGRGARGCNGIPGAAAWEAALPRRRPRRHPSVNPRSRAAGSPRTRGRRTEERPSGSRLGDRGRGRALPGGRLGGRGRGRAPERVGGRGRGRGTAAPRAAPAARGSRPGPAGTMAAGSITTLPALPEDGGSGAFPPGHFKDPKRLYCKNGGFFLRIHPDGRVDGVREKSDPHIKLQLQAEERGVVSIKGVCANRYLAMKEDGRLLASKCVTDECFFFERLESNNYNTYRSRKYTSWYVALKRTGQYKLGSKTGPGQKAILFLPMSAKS
Sequence of Focal adhesion kinase 1 (Homo sapiens) (Q05397 whole entry, looked up): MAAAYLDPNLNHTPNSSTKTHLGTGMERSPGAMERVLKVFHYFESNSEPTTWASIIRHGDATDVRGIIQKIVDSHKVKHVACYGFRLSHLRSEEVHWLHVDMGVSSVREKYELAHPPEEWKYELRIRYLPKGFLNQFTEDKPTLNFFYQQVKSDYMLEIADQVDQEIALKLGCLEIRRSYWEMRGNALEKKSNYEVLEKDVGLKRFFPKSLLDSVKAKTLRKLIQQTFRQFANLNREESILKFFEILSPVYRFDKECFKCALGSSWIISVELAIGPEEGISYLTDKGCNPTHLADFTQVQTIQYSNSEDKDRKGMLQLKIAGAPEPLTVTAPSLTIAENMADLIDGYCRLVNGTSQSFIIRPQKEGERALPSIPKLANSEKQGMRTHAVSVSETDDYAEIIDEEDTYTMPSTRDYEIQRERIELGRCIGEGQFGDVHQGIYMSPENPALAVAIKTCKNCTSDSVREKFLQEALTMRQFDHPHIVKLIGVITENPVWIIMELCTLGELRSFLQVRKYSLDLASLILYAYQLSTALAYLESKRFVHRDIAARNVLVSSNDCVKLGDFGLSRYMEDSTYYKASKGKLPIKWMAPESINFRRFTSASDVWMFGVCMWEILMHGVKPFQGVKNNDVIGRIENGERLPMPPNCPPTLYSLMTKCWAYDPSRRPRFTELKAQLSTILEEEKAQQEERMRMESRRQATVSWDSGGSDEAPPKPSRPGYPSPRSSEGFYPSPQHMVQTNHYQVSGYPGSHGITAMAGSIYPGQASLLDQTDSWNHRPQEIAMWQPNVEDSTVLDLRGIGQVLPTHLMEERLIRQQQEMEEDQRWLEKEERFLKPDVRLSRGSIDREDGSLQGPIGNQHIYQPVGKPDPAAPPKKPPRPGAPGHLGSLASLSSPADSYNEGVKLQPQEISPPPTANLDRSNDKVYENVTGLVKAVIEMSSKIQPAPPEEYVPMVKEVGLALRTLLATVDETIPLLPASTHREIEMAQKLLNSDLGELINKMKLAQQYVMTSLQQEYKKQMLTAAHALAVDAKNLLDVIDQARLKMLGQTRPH
Sequence of Albumin (Bos taurus) (P02769 whole entry, looked up): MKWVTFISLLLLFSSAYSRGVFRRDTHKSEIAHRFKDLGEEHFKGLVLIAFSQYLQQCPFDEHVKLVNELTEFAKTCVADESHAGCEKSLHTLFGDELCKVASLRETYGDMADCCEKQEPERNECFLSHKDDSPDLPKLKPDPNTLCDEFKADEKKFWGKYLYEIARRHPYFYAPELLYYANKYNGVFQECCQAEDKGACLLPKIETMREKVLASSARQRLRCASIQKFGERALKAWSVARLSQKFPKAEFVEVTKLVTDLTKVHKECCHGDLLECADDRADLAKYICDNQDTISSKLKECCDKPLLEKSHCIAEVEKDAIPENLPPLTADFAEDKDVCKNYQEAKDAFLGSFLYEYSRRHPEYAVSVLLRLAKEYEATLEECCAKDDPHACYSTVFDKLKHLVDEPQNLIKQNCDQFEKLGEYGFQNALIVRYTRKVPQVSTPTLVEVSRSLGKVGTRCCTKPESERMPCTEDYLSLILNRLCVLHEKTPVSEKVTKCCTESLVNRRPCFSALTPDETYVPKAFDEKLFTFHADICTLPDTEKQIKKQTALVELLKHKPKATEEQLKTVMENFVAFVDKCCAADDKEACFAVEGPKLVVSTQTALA

Row | SMILES | composite z-score [1] | composite Z-score [2] | composite z-score [3] | composite z-score [4] | composite z-score [5] | composite z-score [6] | composite z-score [7] | composite z-score [8] | composite z-score [9] | composite z-score [10] | composite z-score [11] | composite z-score [12] | composite z-score [13] | composite z-score [14] | composite z-score [15] | composite z-score [16] | z-score [17] | composite z-score [18] | composite z-score [19] | z-score [20]
1 | CC(=O)NCCCC[C@@H]1NC(=O)[C@H]2C[C@@H](C(=O)NCCCCCCN(C)C)[C@@H](c3cccc(OCCO)c3)N2C1=O | -1.13 | 3.25 (inactive) | 0.259 | 0.075 | 0.694 | 1.73 | 1.09 | 1.32 | 1.43 | 1.16 | 2.66 | 1.2 | 1.15 | 0.478 | 1.37 | 1.33 | -0.153 | 1.57 | 0.797 | -0.805 (inactive)
2 | CO[C@H]1COC(=O)CC=C[C@H](C)COC(=O)[C@@H](OCc2ccccc2)C=C[C@@H]1C | -0.877 | 2.71 (inactive) | -0.308 | -0.14 | -0.394 | -0.234 | 0.0842 | 0.379 | 1.51 | -0.602 | 0.507 | -0.67 | -0.3 | -0.418 | 1.56 | 1.83 | 0.33 | 1.69 | -0.726 | -0.275 (inactive)
3 | CCCCO[C@H]1C[C@H]2C(Br)=C[C@@]1(CO)C(=O)[C@]21CO1 | -1.23 | -0.442 (inactive) | -0.0647 | -0.201 | -0.548 | 0.124 | -0.139 | 0.362 | 0.569 | 0.153 | -0.487 | -0.153 | 0.692 | -0.46 | 0.452 | 0.0225 | 0.826 | 0.641 | -0.283 | -0.553 (inactive)
4 | C=C(CCCC)C(=O)CC[C@@H](OC(=O)c1cccnc1)c1cccc(OCCO)c1 | -1.06 | -0.123 (inactive) | 0.0351 | -0.148 | 0.15 | 0.0383 | 0.0475 | 0.789 | 0.207 | -0.158 | 0.419 | -0.411 | 0.533 | 0.314 | 0.674 | 1.14 | 3.35 | 0.779 | 0.59 | -3.06 (inactive)
5 | CN(C)c1ccc(C(O)C2C=CC3C(=O)NC(=O)C3N2Nc2ccc(Cl)cc2Cl)cc1 (stereo not given) | 0.667 | 0.66 (inactive) | 0.0961 | 0.046 | 0.735 | 2.51 | 0.305 | 0.708 | -0.0762 | 0.332 | -0.129 | 1.14 | 0.155 | 0.762 | 1.16 | -0.785 | 0.587 | -0.345 | 0.5 | -0.316 (inactive)
6 | CC(C)C[C@@H]1NC(=O)[C@H](CC(C)C)NC(=O)[C@@]23C(=O)N[C@@H](Cc4ccccc4)C2[C@H](C)[C@@]2(C)O[C@H]2C3/C=C/CC/C=C/CNC1=O (stereo not given in full) | 0.734 | -0.392 (inactive) | -0.0657 | -0.118 | 0.578 | 0.268 | -0.219 | 1.05 | 0.702 | 1.02 | 0.239 | 0.329 | 0.427 | 0.722 | 0.758 | 0.319 | 0.234 | 1.01 | 0.265 | 0.244 (inactive)
